Experimental data: PubChem BioAssay AID493169 (National Center for Advancing Translational Sciences (NCATS), 2011)
Results filed as inconclusive are left out. Entries that show only a call come without a potency. Calls of active or inactive are those of the source. Calls follow the shape of the dose curve; as a rule, active = well fitted inhibition curve with a large enough effect; inconclusive = small, poorly fitted or top-dose-only effect; inactive = flat fitted curve, though single readings scatter.

Assay: CHOP2 Reporter Counterscreen Assay for Inhibitors of Ubiquitin-specific Protease USP2a;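 also: activated enterokinase alone at 50 pM in a cell-free format rather than USP2a or CHOP2; nearly all actives have a fitted effect of over 55% in size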
Procedure, shortened: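 Fluorescence (485/531 nm) read 10 min after adding 25nM reporter substrate to 50 pM activated EK preincubated 30 min RT with compound; Tris pH 8.0/CaCl2/CHAPS buffer. Data normalized to buffer-alone inhibition; concentration-response curves fitted.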
Potency is read from the fitted curve at half-maximal effect.

SMILES	Potency
Cc1n[nH]c(C)c1S(=O)(=O)N1CCCC(C(=O)Nc2nccs2)C1 (stereo unspecified)	inactive
O=C1/C(=C/C=C/c2ccco2)SC(=S)N1c1ccc(O)cc1	2.82 µM (active)
O=C(CSc1nnnn1-c1ccc(F)cc1)c1ccc(O)c(O)c1	12.6 µM (active)
O=C(C[n+]1ccc(-c2cc(C(=O)Nc3cccc(C(F)(F)F)c3)c3ccccc3n2)cc1)c1cccc([N+](=O)[O-])c1	inactive
C[C@](N)(Cc1ccc(O)c(O)c1)C(=O)O	inactive
COc1cc(C2C(C#N)=C(N)Oc3c2ccc2ccccc32)ccc1OCC(=O)Nc1cccc(C)c1 (stereo unspecified)	inactive
CCN(CC(=O)Nc1ccc(NC(C)=O)cc1)C(=O)c1ccc(N2CCC(C)CC2)c([N+](=O)[O-])c1	inactive
CCOc1ccccc1C(=O)N[C@H](C(=O)Nc1ccc(OC)c(S(=O)(=O)N2CCOCC2)c1)C(C)C	inactive
Cc1ccc2[nH]c(C)c(CCNC(=O)c3cc4cc([N+](=O)[O-])ccc4oc3=O)c2c1	inactive
CCCCOC1(c2ccccc2)NC(=S)NN=C1c1ccccc1 (stereo unspecified)	inactive
CC1(C)CC(=O)C2=C(C1)N(Cc1ccco1)C(=O)NC2(C(F)(F)F)C(F)(F)F	inactive
CCC(=O)c1ccc(OCC(=O)NC2CCN(Cc3ccccc3)CC2)cc1	inactive
COc1ccc(Cc2nnc(NC(=O)Cc3cccs3)s2)cc1	1.78 µM (active)
C=CC[C@H](CC(=O)N(CCO)Cc1ccccc1)C(=O)N[C@H](C)COC(=O)[C@@H](CC=C)CC(=O)OC(C)(C)C	inactive
CCN(Cc1ccncc1)C(=O)c1cccs1	inactive
Cc1ccc(C)n1NC(=O)c1ccccc1O	inactive
CC1CCCC(NC(=O)C2N(CCCN3CCCC3)C(=O)C3C(C(=O)Nc4ccc(Cl)cc4)C4C=CC32O4)C1C (stereo unspecified)	inactive
Cc1ccc(S(=O)(=O)Nc2cc(C)c(O)c(S(=O)(=O)c3ccc(C)cc3)c2)cc1	inactive
CCOC(=O)N1CCN(C(=O)CN(c2ccc(Oc3ccccc3)cc2)S(C)(=O)=O)CC1	inactive
Cc1ccc(S(=O)(=O)N2[C@@H](c3ccc(C(C)(C)C)cc3)C(C(=O)O)=CC[C@H]2c2ccc(Cl)cc2)cc1	10 µM (active)
O=C(CSc1nc2ccccc2s1)NCCCN1CCOCC1	inactive
COc1cccc(C(=O)NC(C)c2ccc(-c3ccccc3)cc2)c1OC (stereo unspecified)	inactive
Cc1noc(NS(=O)(=O)c2ccc(N/C=C\C(=O)c3cccc4ccccc34)cc2)c1C	inactive
O=C(O)CP(=O)(c1ccccc1)c1ccccc1	inactive

SMILES	Potency
COC1=CCC2([N+](=O)[O-])CN(CCO)CC1([N+](=O)[O-])C2 (stereo unspecified)	inactive
CC1=NN(C(=O)c2csc(C)c2C)C(O)(C(F)(F)F)C1 (stereo unspecified)	inactive
COc1ccc(NC(=O)c2cc(-c3ccco3)nc3ccccc23)cc1S(=O)(=O)N1CCOCC1	5.62 µM (active)
CCCCCCCC/C=C\CCCCCCCC(=O)NCCc1ccc(O)c(O)c1	inactive
CCc1ccccc1OCC(=O)Nc1ccc(N2CCCC2)cc1C	10 µM (active)
CC(C)(C)OC(=O)C[C@H]1C/C=C\C[C@H](CC(=O)N(CCO)Cc2ccccc2)C(=O)NC[C@H](c2ccccc2)OC1=O	inactive
O=C(NC(=S)N1CCCc2ccccc21)c1ccc([N+](=O)[O-])cc1	inactive
CC(C)(C)C1C=C(Sc2ccccc2)C(=O)O1 (stereo unspecified)	inactive
COC(=O)N/N=C\c1cc(Br)ccc1OCc1ccccc1	inactive
Cn1c2ccccc2c2nnc(SC3CCOC3=O)nc21 (stereo unspecified)	inactive
Cc1ccc(C)n1-c1cc(S(=O)(=O)N2CCOCC2)ccc1N1CCCC1	inactive
COc1ccc(-c2nc(Cn3c(SCc4ccc(F)cc4)nc4ccncc43)c(C)o2)cc1OC	inactive
CCOC(=O)N1CCN(CC(=O)n2c(C)c(C)c3ccccc32)CC1	inactive
O=C(CN1CCOCC1)Nc1ccc(C2CCCCC2)cc1	inactive
COc1ccc(O)c(-c2cc(-c3ccc(F)cc3)n[nH]2)c1	inactive
C#CCOCCOCCOCCNc1nc(N2CCN(C(=O)CCCCCCCCCCNC(=O)[C@@H](CCSC)n3cc(CCO)nn3)CC2)nc(N2CCN(C(=O)CCCCCCCCCCNC(=O)[C@H](CCCN=C(N)N)n3cc(C[C@@H](C)CC)nn3)CC2)n1	2.51 µM (active)
COc1ccc(-n2c(=S)[nH]c3cc(C(=O)NCc4ccc(F)cc4)ccc3c2=O)c(OC)c1	inactive
COc1ccc(CC(NC(C)=O)C(=O)NC2CCN(c3nc(C)cc(C)c3C#N)CC2)c(OC)c1 (stereo unspecified)	inactive
O=C(CSCc1cnn(-c2ccccc2)c1-n1cccc1)NCC1CCCO1 (stereo unspecified)	inactive
CCN1C(=O)C(NC(C)=O)c2cc(OC)ccc21 (stereo unspecified)	inactive
CCCn1nnc(NC(=O)c2cccc(OCC(C)C)c2)n1	inactive
O=C(COC(=O)c1ccc(F)c(S(=O)(=O)N2CCOCC2)c1)c1ccccc1	inactive
CCCCNc1nc2ccccc2nc1NS(=O)(=O)c1cccs1	inactive
CCCCC(OC(=O)c1cc2occc2n1C)C(=O)NCC1CCCO1 (stereo unspecified)	inactive

SMILES	Potency
CC(C(=O)Nc1ccc(C(=O)O)c(O)c1)N1C(=O)/C(=C\c2ccco2)SC1=S (stereo unspecified)	7.94 µM (active)
CCCn1c(C)cc(C)c(C#N)c1=O	inactive
O=C(Nc1ccc(Oc2ccc(Cl)cc2)cc1)c1ncn[nH]1	inactive
O=C(c1ccccc1N(Cc1ccccc1)S(=O)(=O)c1ccccc1)N1CCOCC1	inactive
NC1=NC(=O)/C(=C/c2cccc(-c3ccc(S(N)(=O)=O)cc3)c2)S1	inactive
CC(C)c1ccc(Nc2nnc(SCC(=O)c3nnc(-c4ccccc4)o3)s2)cc1	5.01 µM (active)
S=c1[nH]nc(-c2cc(-c3ccco3)[nH]n2)n1-c1cccc2ccccc12	inactive
CC(C)(C)NC(=O)CSc1nc(O)cc(=O)n1-c1ccccc1F	inactive
COCCn1c(CN(Cc2ccccc2)Cc2ccccc2)nc2c1c(=O)n(C)c(=O)n2C	inactive
Cc1ccccc1OCc1nc2ccccc2c(=O)n1N	inactive
COC(=O)c1nnn(-c2nonc2N)c1CSc1ccccn1	inactive
CCCCCCCCCCOC(=O)Cn1c(COc2ccccc2)[n+](C)c2ccccc21	11.2 µM (active)
CCCCCCCCCCCCCCCCn1cc[n+](C)c1	10 µM (active)
Cc1cc(C)cc(NC(=O)CSc2nc3c(c(=O)[nH]2)CN(Cc2ccc(F)cc2)CC3)c1	inactive
Cc1ccc(C(=O)Oc2coc(CSc3nnc(NC(=O)c4cccs4)s3)cc2=O)cc1	3.16 µM (active)
Cc1ccc(S(=O)(=O)N2CCOCC2)cc1NC(=O)CN1C(=O)NC(C)(c2ccc(Cl)cc2Cl)C1=O (stereo unspecified)	inactive
C/C(CC(=O)N1CCCC1)=N\NC(=O)c1cc2ccccc2cc1O	inactive
COC(=O)C1CCN(C(=O)c2cc(-c3ccco3)nc3ccccc23)CC1	3.98 µM (active)
COc1ccc(CC(=O)c2ccccc2C(=O)O)cc1	inactive
C=CC[C@@H](CC(=O)N(CCO)Cc1ccccc1)C(=O)NCCOC(=O)[C@H](CC=C)CC(=O)OC(C)(C)C	inactive
CCOC(=O)C1CCN(C(=O)COC(=O)c2c(C)c(CC)nc3ccccc23)CC1	inactive
CC1CCN(c2ccc3c(c2)S(=O)(=O)c2cccc(C(=O)NC4CC4)c2C3=O)CC1	inactive
CNC(=O)NC(=O)CSc1ccc(NC(C)=O)cc1	inactive
Cc1ccc(C(=O)N(C)CC(=O)Nc2cccc(C)c2C)o1	inactive

SMILES	Potency
Cn1nnnc1Sc1ncnc2scc(-c3ccc4c(c3)OCO4)c12	inactive
Cc1cccc(N2CCN(C(=O)CCc3nc4ccccc4[nH]3)CC2C)c1 (stereo unspecified)	inactive
COC(=O)c1ccc(NC(=O)CSC2=Nc3ccccc3C3CC=NN23)cc1 (stereo unspecified)	inactive
Cn1c(=O)[nH]c(=O)c2c1nc(NCc1ccccc1)n2CCCc1ccccc1	inactive
Cc1c(N=C/C=C2\N(C)c3ccccc3C2(C)C)c(=O)n(-c2ccccc2)n1C	inactive
c1coc(CNC2CCCCCCC2)c1	inactive
Cc1c(NC(=O)c2ccc(COc3ccc4ccccc4c3)o2)c(=O)n(-c2ccccc2)n1C	inactive
Cc1nc(N(C)C)c2sc(=S)n(C)c2n1	inactive
Cn1c(=O)c2c(nc(CN3CCN(C(=O)c4ccco4)CC3)n2CCCc2ccccc2)n(C)c1=O	inactive
CCOC(=O)Nc1ccc(S(=O)(=O)Nc2cc(C)nc(C)n2)cc1	inactive
O=C(COC(=O)/C=C/c1ccc(Cl)cc1)NC1CC1	inactive
Cc1ccc(C(=O)O/N=C/c2c(C(F)(F)F)nn(C)c2Sc2ccc(Cl)cc2)cc1	inactive
CC(=O)O[C@H]1[C@H](O)[C@H](Oc2c(O)c(C)c3c4c2[C@@H](C)CC[C@@H]4[C@@H](C)C[C@H]3C=C(C)C)O[C@@H](C)[C@H]1O	inactive
O=C(O)C1CCN1C1CCCCC1 (stereo unspecified)	inactive
CCCCn1c(SCC(=O)N2CCC(C)CC2)nc2cc(S(N)(=O)=O)ccc21	inactive
O=C(CCN1C(=O)/C(=C\c2ccco2)SC1=S)Nc1ccc(C(=O)O)c(O)c1	10 µM (active)
CCOC(=O)COc1ccccc1/C=N/O	inactive
COC(=O)[C@@]12CCCCN1[C@H](c1ccc(-c3ccc(Cl)c(Cl)c3)cc1)[C@H]1C(=O)N(C)C(=O)[C@H]12	inactive
O=C1CCCc2nc(N3CCN(c4ccccc4)CC3)ncc21	inactive
CCOc1ccc(Cn2c(=O)sc3ccccc32)cc1OC	inactive
CCOc1cc(/C=C2\C(=O)N(c3nc(-c4ccc(Br)cc4)cs3)N=C2c2ccccc2)ccc1O	4.47 µM (active)
O=C(Nc1ccc(C2=NCCN2)cc1)c1ccc(C(=O)Nc2ccc(C3=NCCN3)cc2)c([N+](=O)[O-])c1	7.94 µM (active)
FC(F)(F)c1cnc2c(c1)Nc1ccccc1S2	inactive
CCc1sc(/C=C(/C#N)C(N)=S)cc1[N+](=O)[O-]	inactive
